From paper PMC9911399, “Two distinct binding modes provide the RNA-binding protein RbFox with extraordinary sequence specificity” come the findings set out here.

Substitutions are numbered along the chain they refer to; changes in the protein carry UniProt numbers. Whole data set: some 16,000 sequences, median “ka relative to ugcaugu” near 0.096, cut for the highest 2% near 0.35. Only a selection was taken, and the highest values are over-represented in it overall.

T1: RBFOX1 RRM RbFoxmut (Fox-RRM*) (Homo sapiens, UniProt Q9NWB1 109-208, R118D;E147R;N151S;E152T)
T1 sequence: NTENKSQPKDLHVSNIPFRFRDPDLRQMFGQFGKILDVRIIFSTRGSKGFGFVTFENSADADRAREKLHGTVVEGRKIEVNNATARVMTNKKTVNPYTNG

B1: CUGGUGC (DNA:RNA)
RNA: GGGAGACCGGAAUUCAGAUUGUCCCUGGUGCUUAAAUCCCGUCGUAGCCACCA
DNA 1: CAATCTGAATTCCGGTCTCCC
DNA 2: TGGTGGCTACGACGGGATT
B2: CGGACCU (DNA:RNA)
RNA: B1 RNA with U26G, G28A, U29C, G30C, C31U
DNA 1: CAATCTGAATTCCGGTCTCCC
DNA 2: TGGTGGCTACGACGGGATT
B3: CGGAUAC (DNA:RNA)
RNA: B1 RNA with U26G, G28A, G30A
DNA 1: CAATCTGAATTCCGGTCTCCC
DNA 2: TGGTGGCTACGACGGGATT
B4: CUCGGCU (DNA:RNA)
RNA: B1 RNA with G27C, U29G, G30C, C31U
DNA 1: CAATCTGAATTCCGGTCTCCC
DNA 2: TGGTGGCTACGACGGGATT
B5: AGCGAAC (DNA:RNA)
RNA: B1 RNA with C25A, U26G, G27C, U29A, G30A
DNA 1: CAATCTGAATTCCGGTCTCCC
DNA 2: TGGTGGCTACGACGGGATT
B6: UCGAUAG (DNA:RNA)
RNA: B1 RNA with C25U, U26C, G28A, G30A, C31G
DNA 1: CAATCTGAATTCCGGTCTCCC
DNA 2: TGGTGGCTACGACGGGATT
B7: AGCAAGC (DNA:RNA)
RNA: B1 RNA with C25A, U26G, G27C, G28A, U29A
DNA 1: CAATCTGAATTCCGGTCTCCC
DNA 2: TGGTGGCTACGACGGGATT
B8: GGGGAAC (DNA:RNA)
RNA: B1 RNA with C25G, U26G, U29A, G30A
DNA 1: CAATCTGAATTCCGGTCTCCC
DNA 2: TGGTGGCTACGACGGGATT
B9: AUGUCGU (DNA:RNA)
RNA: B1 RNA with C25A, G28U, U29C, C31U
DNA 1: CAATCTGAATTCCGGTCTCCC
DNA 2: TGGTGGCTACGACGGGATT
B10: AGGCAUG (DNA:RNA)
RNA: B1 RNA with C25A, U26G, G28C, U29A, G30U, C31G
DNA 1: CAATCTGAATTCCGGTCTCCC
DNA 2: TGGTGGCTACGACGGGATT
B11: GGGGGCA (DNA:RNA)
RNA: B1 RNA with C25G, U26G, U29G, G30C, C31A
DNA 1: CAATCTGAATTCCGGTCTCCC
DNA 2: TGGTGGCTACGACGGGATT
B12: ACCGGCA (DNA:RNA)
RNA: B1 RNA with C25A, U26C, G27C, U29G, G30C, C31A
DNA 1: CAATCTGAATTCCGGTCTCCC
DNA 2: TGGTGGCTACGACGGGATT
B13: AGGCAUA (DNA:RNA)
RNA: B1 RNA with C25A, U26G, G28C, U29A, G30U, C31A
DNA 1: CAATCTGAATTCCGGTCTCCC
DNA 2: TGGTGGCTACGACGGGATT
B14: GGGCAUA (DNA:RNA)
RNA: B1 RNA with C25G, U26G, G28C, U29A, G30U, C31A
DNA 1: CAATCTGAATTCCGGTCTCCC
DNA 2: TGGTGGCTACGACGGGATT
B15: CGGCAUG (DNA:RNA)
RNA: B1 RNA with U26G, G28C, U29A, G30U, C31G
DNA 1: CAATCTGAATTCCGGTCTCCC
DNA 2: TGGTGGCTACGACGGGATT
B16: GGGCAUG (DNA:RNA)
RNA: B1 RNA with C25G, U26G, G28C, U29A, G30U, C31G
DNA 1: CAATCTGAATTCCGGTCTCCC
DNA 2: TGGTGGCTACGACGGGATT
B17: GGCAUGU (DNA:RNA)
RNA: B1 RNA with C25G, U26G, G27C, G28A, C31U
DNA 1: CAATCTGAATTCCGGTCTCCC
DNA 2: TGGTGGCTACGACGGGATT
B18: CGGCAUA (DNA:RNA)
RNA: B1 RNA with U26G, G28C, U29A, G30U, C31A
DNA 1: CAATCTGAATTCCGGTCTCCC
DNA 2: TGGTGGCTACGACGGGATT
B19: AGGCAUC (DNA:RNA)
RNA: B1 RNA with C25A, U26G, G28C, U29A, G30U
DNA 1: CAATCTGAATTCCGGTCTCCC
DNA 2: TGGTGGCTACGACGGGATT
B20: GGCAUUU (DNA:RNA)
RNA: B1 RNA with C25G, U26G, G27C, G28A, G30U, C31U
DNA 1: CAATCTGAATTCCGGTCTCCC
DNA 2: TGGTGGCTACGACGGGATT
B21: UCCCUCG (DNA:RNA)
RNA: B1 RNA with C25U, U26C, G27C, G28C, G30C, C31G
DNA 1: CAATCTGAATTCCGGTCTCCC
DNA 2: TGGTGGCTACGACGGGATT
B22: CAACAUU (DNA:RNA)
RNA: B1 RNA with U26A, G27A, G28C, U29A, G30U, C31U
DNA 1: CAATCTGAATTCCGGTCTCCC
DNA 2: TGGTGGCTACGACGGGATT
B23: UUGUUCU (DNA:RNA)
RNA: B1 RNA with C25U, G28U, G30C, C31U
DNA 1: CAATCTGAATTCCGGTCTCCC
DNA 2: TGGTGGCTACGACGGGATT
B24: AGUGUUG (DNA:RNA)
RNA: B1 RNA with C25A, U26G, G27U, G30U, C31G
DNA 1: CAATCTGAATTCCGGTCTCCC
DNA 2: TGGTGGCTACGACGGGATT
B25: AGUCACC (DNA:RNA)
RNA: B1 RNA with C25A, U26G, G27U, G28C, U29A, G30C
DNA 1: CAATCTGAATTCCGGTCTCCC
DNA 2: TGGTGGCTACGACGGGATT
B26: UGUACCC (DNA:RNA)
RNA: B1 RNA with C25U, U26G, G27U, G28A, U29C, G30C
DNA 1: CAATCTGAATTCCGGTCTCCC
DNA 2: TGGTGGCTACGACGGGATT
B27: GCAGACU (DNA:RNA)
RNA: B1 RNA with C25G, U26C, G27A, U29A, G30C, C31U
DNA 1: CAATCTGAATTCCGGTCTCCC
DNA 2: TGGTGGCTACGACGGGATT
B28: CAGUAUG (DNA:RNA)
RNA: B1 RNA with U26A, G28U, U29A, G30U, C31G
DNA 1: CAATCTGAATTCCGGTCTCCC
DNA 2: TGGTGGCTACGACGGGATT
B29: GGUAUUG (DNA:RNA)
RNA: B1 RNA with C25G, U26G, G27U, G28A, G30U, C31G
DNA 1: CAATCTGAATTCCGGTCTCCC
DNA 2: TGGTGGCTACGACGGGATT
B30: ACGUAGC (DNA:RNA)
RNA: B1 RNA with C25A, U26C, G28U, U29A
DNA 1: CAATCTGAATTCCGGTCTCCC
DNA 2: TGGTGGCTACGACGGGATT
B31: CGGUCGU (DNA:RNA)
RNA: B1 RNA with U26G, G28U, U29C, C31U
DNA 1: CAATCTGAATTCCGGTCTCCC
DNA 2: TGGTGGCTACGACGGGATT
B32: ACGUAUG (DNA:RNA)
RNA: B1 RNA with C25A, U26C, G28U, U29A, G30U, C31G
DNA 1: CAATCTGAATTCCGGTCTCCC
DNA 2: TGGTGGCTACGACGGGATT
B33: GUCGGUA (DNA:RNA)
RNA: B1 RNA with C25G, G27C, U29G, G30U, C31A
DNA 1: CAATCTGAATTCCGGTCTCCC
DNA 2: TGGTGGCTACGACGGGATT
B34: GGUAUUA (DNA:RNA)
RNA: B1 RNA with C25G, U26G, G27U, G28A, G30U, C31A
DNA 1: CAATCTGAATTCCGGTCTCCC
DNA 2: TGGTGGCTACGACGGGATT
B35: CCCAGUA (DNA:RNA)
RNA: B1 RNA with U26C, G27C, G28A, U29G, G30U, C31A
DNA 1: CAATCTGAATTCCGGTCTCCC
DNA 2: TGGTGGCTACGACGGGATT
B36: GGUAUGU (DNA:RNA)
RNA: B1 RNA with C25G, U26G, G27U, G28A, C31U
DNA 1: CAATCTGAATTCCGGTCTCCC
DNA 2: TGGTGGCTACGACGGGATT
B37: ACGUCCC (DNA:RNA)
RNA: B1 RNA with C25A, U26C, G28U, U29C, G30C
DNA 1: CAATCTGAATTCCGGTCTCCC
DNA 2: TGGTGGCTACGACGGGATT
B38: GGUCCGU (DNA:RNA)
RNA: B1 RNA with C25G, U26G, G27U, G28C, U29C, C31U
DNA 1: CAATCTGAATTCCGGTCTCCC
DNA 2: TGGTGGCTACGACGGGATT
B39: AGUAUGU (DNA:RNA)
RNA: B1 RNA with C25A, U26G, G27U, G28A, C31U
DNA 1: CAATCTGAATTCCGGTCTCCC
DNA 2: TGGTGGCTACGACGGGATT

In the test the target is T1, RBFOX1 RRM RbFoxmut (Fox-RRM*). Briefly: EMSA; HiTS-Eq, 1 nM pool, 10 min; buffer printed only for the single-RNA assays: 10 mM Tris pH 7.5, 150 mM NaCl, 3.4 mM EDTA, 0.001% NP-40, 30 C. Particulars: tags: His6 N-terminal (pET28a); label: 5' 32P. In a few lines:
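Relative association constants, normalised to the cognate motif, were derived by comparing read counts of each RNA species with those of the control reaction. The RNA sequenced was the free fraction, separated by 8% native PAGE after a 10 min equilibration in 50 µL of 1 nM 5′-radiolabelled RNA (7 randomized nucleotides) with increasing concentrations of purified wild-type or mutant RbFox RRM.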
For orientation: In EMSA bound probe runs differently from free probe, usually more slowly.
On to B1, for which the binding signal is 0.0874 KA relative to UGCAUGU.
For the molecule B2, the binding signal was 0.0739 KA relative to UGCAUGU.
Turning to B3, the binding signal was 0.0884 KA relative to UGCAUGU.
To B4 belongs 0.0859 KA relative to UGCAUGU; to B5, 0.0784 KA relative to UGCAUGU.
Take B6: the binding signal was 0.1 KA relative to UGCAUGU.
As for B7, the binding signal was 0.0622 KA relative to UGCAUGU.
Turning to B8, the binding signal is 0.0664 KA relative to UGCAUGU.
To B9 belongs 0.137 KA relative to UGCAUGU.
Consider B10, for which the binding signal was 0.799 KA relative to UGCAUGU.
Next, B11: 0.128 KA relative to UGCAUGU; B12: 0.1 KA relative to UGCAUGU.
Next, B13: 0.11 KA relative to UGCAUGU; B14: 0.134 KA relative to UGCAUGU; B15: 0.998 KA relative to UGCAUGU.
To B16 belongs 1.23 KA relative to UGCAUGU; to B17, 0.834 KA relative to UGCAUGU.
As to B18, the binding signal is 0.108 KA relative to UGCAUGU.
For the molecule B19, the binding signal is 0.222 KA relative to UGCAUGU.
Turning to B20, the binding signal is 0.0782 KA relative to UGCAUGU.
On to B21, for which the binding signal was 0.133 KA relative to UGCAUGU.
To B22 belongs 0.0738 KA relative to UGCAUGU; to B23, 0.113 KA relative to UGCAUGU; to B24, 0.186 KA relative to UGCAUGU.
To B25 belongs 0.0525 KA relative to UGCAUGU.
As for B26, the binding signal is 0.0834 KA relative to UGCAUGU.
Consider B27, for which the binding signal was 0.0704 KA relative to UGCAUGU.
With B28, the binding signal is 0.566 KA relative to UGCAUGU.
As to B29, the binding signal was 0.466 KA relative to UGCAUGU.
For B30, the binding signal was 0.122 KA relative to UGCAUGU.
To B31 belongs 0.104 KA relative to UGCAUGU; to B32, 0.385 KA relative to UGCAUGU; to B33, 0.2 KA relative to UGCAUGU.
Take B34: the binding signal was 0.107 KA relative to UGCAUGU.
Regarding B35, the binding signal is 0.116 KA relative to UGCAUGU.
Take B36: the binding signal was 0.662 KA relative to UGCAUGU.
Turning to B37, the binding signal was 0.056 KA relative to UGCAUGU.
Next, B38: 0.136 KA relative to UGCAUGU; B39: 0.351 KA relative to UGCAUGU.
